HPGD inh: HPGD (human) dehydrogenase inhibition; AID 894; P15428; purified HPGD, NADH fluorescence kinetic, PGE2 substrate; 150,000 compounds, 4.3% hits; Potency, µM, for inactives: at the highest dose activity change, negative = inhibition, usual class: inhibitors; active = well fitted inhibition curve with a large enough effect, not every such curve was filed as active; inconclusive = small, poorly fitted or top-dose-only effect, or another doubt; inactive = no such curve, though single readings can be large or run the other way
Target sequence (P15428 whole entry, looked up): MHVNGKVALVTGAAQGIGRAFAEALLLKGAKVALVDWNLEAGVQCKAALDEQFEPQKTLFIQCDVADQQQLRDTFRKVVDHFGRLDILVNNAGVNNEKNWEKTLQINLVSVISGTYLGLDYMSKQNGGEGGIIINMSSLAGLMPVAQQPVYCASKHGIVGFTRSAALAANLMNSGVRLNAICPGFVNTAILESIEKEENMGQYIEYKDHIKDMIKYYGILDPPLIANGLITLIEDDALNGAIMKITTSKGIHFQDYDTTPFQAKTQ
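20 nM HPGD preincubated 15 min at room temperature with compound in 50 mM Tris-HCl pH 8, 0.01% Tween 20. Started with 1 mM NAD+ and 30 uM prostaglandin E2; NADH fluorescence (360/450 nm) read 5 times over 30-s intervals, last minus first.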
p53ts 39C tox: kills p53ts cells at the nonpermissive temperature; H1299-p53A138V viability at 39C, ATP luminescence, 24 h; Potency, µM (titrated, usually from 46.1 µM), for the others: top-dose activity change, negative = cell killing, actives largely listed as cytotoxic; 130,000 compounds, 1.5% hits; AID 902; also: nearly all actives have a fitted effect of over 55% in size
p53ts 32C tox: cytotoxicity in p53ts cells at permissive temperature | H1299-p53A138V at 32C, ATP luminescence viability, 24 h | Potency, µM (top dose mostly 46.1 µM), for inactives: at the top dose activity change, negative = cytotoxicity, usual class: cytotoxic | 130,000 compounds, 0.93% hits | AID 924;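 also: 0% = DMSO and -100% = full killing by reference compound; nearly all actives have a fitted effect of over 55% in size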
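H1299-p53 A138V cells (temperature-sensitive p53) exposed 24 h to up to 46 uM compound at 32C, where p53 is wild-type in conformation. Viability read as ATP luminescence and normalised to DMSO and 100 uM tamoxifen. AC50 fitted with the Hill equation.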
ALOX12 inhib: 12-hLO (ALOX12) enzyme inhibition. purified 12-hLO, xylenol orange hydroperoxide absorbance. Potency, µM (doses to about 57.1 µM), inactives show at the highest dose activity change, negative = inhibition, actives largely listed as inhibitors. 150,000 compounds, 0.12% hits; also: nearly all actives have a fitted effect of over 55% in size
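Hydroperoxide output read as Fe(III)-xylenol orange absorbance, 573-to-405 nm ratio, after 30 min reaction with 40 uM arachidonic acid. Enzyme: 150 nM purified human 12hLO, 15 min compound preincubation; 25 mM Hepes pH 7.0, room temperature.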
Active calls of the source: *; ? = inconclusive; . = no result shown; ! = not active in a repeat; [ ] = another dose, or the depositor's remark. This is a sample that favours compounds with a hit; in the whole collection about 4.4% have one here. Unless noted, calls follow the shape of the dose curve; as a rule, active = well fitted curve in the direction sought with a large enough effect; inconclusive = small, poorly fitted or top-dose-only effect, or another doubt; inactive = no such curve, though single readings can be large; an effect the other way counts as inactive or inconclusive. Unless noted, % is scaled to controls: 0 for no effect and ±100 for the full control effect; potency is read from the fitted curve at half-maximal effect.

SMILES	HPGD inh	p53ts 39C tox	p53ts 32C tox	ALOX12 inhib
Cc1ccccc1NC(=O)C1CCN(S(=O)(=O)c2c(C)noc2/C=C/c2ccco2)CC1	.	15%	2%	.
Cc1cccc(CNc2ncncc2-c2ccccc2C(F)(F)F)c1	-8%	11%	8%	-6%
CCOc1ccc(-n2cnnn2)cc1S(=O)(=O)Nc1c(C)cccc1C	14µM*	4%	-3%	0%
COCC(=O)Nc1ccc(N(C)C)cc1	?	-4%	-10%	-6%
CCOC(=O)c1c(NC(=O)CSc2n[nH]c(-c3ccco3)n2)sc(C)c1C	16µM*	5%	14%	-16%
O=C1C2C3C=CC(C3)C2C(=O)N1/N=C/c1ccc(-c2ccccc2[N+](=O)[O-])o1 (stereo not drawn)	-22%	.	.	-1%
Cc1cc(NC(=O)c2ccc(Cl)cc2)no1	-3%	7.9µM*	7.9µM*	1%
CCOc1ccc(-c2cc3c(=O)n(CC(=O)Nc4c(C)cccc4C)ccn3n2)cc1	.	-8%	-3%	.
Cc1c(N=CC=Nc2c(C)n(C)n(-c3ccccc3)c2=O)c(=O)n(-c2ccccc2)n1C	-9%	-1%	-2%	-8%
Clc1ccc(CSc2nnc(-c3cccnc3)n2Cc2ccco2)c(Cl)c1	14µM*	19%	3%	?
O=C(Cn1c(=O)n(-c2ccccc2)c(=O)c2ccc(C(=O)NCc3ccc4c(c3)OCO4)cc21)Nc1ccc(Br)cc1F	.	13µM*	-15%	.
CC(=O)N1CCc2c(sc3nc(SCC(N)=O)n(-c4ccc(F)c(Cl)c4)c(=O)c23)C1	.	21%	6%	.
Cc1cc(C(=O)O)c(C)n1-c1ccccc1	-2%	.	.	8%
O=C(Nc1nccs1)c1cc(-c2ccccc2)nc2ccccc12	18µM*	.	.	0%
Cc1cccc(C)c1OCC(=O)N(Cc1ccc(Cl)cc1)CC1CCCO1 (stereo not drawn)	.	-22%	-10%	.
CCOc1ncccc1C(=O)OCc1cc(=O)n2c(n1)sc1ccccc12	.	15%	2%	.
Cc1ccc(NC(=O)Cn2c(-c3nonc3N)nc3ccccc32)cc1C	.	9%	6%	.
CSc1ncc(Cl)c(C(=O)Nc2cccc(C)c2)n1	-18%	-6%	.	-9%
COc1cccc(NC(=O)c2oc3ccccc3c2NC(=O)c2ccc(OC(C)C)cc2)c1	.	10µM*	?	.
CCOc1cccc2sc(N(Cc3cccnc3)C(=O)c3ccc(C#N)cc3)nc12	.	-19%	-8%	.
CCc1ccc(-c2nn(CC(=O)NC3CCCCC3)c3c2cnc2ccc(OC)cc23)cc1	.	-14%	9%	.
CCCCNC(=O)c1ccccc1C(=O)NCCCC	-1%	13%	6%	1%
c1ccc(CSc2nnc(-c3cccs3)o2)cc1	20µM*	-4%	-8%	0%
COc1ccc(Br)cc1Cn1nnc(C(=O)Nc2ccc(C)cc2C)c1N	.	-7%	4%	.
COc1ccc(N2CC(NC(=O)/C=C\c3ccccc3)CC2=O)cc1 (stereo not drawn)	.	-12%	-8%	.
SMILES	HPGD inh	p53ts 39C tox	p53ts 32C tox	ALOX12 inhib
Cc1c(OCc2nn[nH]n2)ccc2c(-c3ccccc3)cc(=O)oc12	13µM*	7%	5%	-4%
O=C(CSc1ncn(-c2ccccc2)n1)Nc1ccc(Br)cn1	28µM*	6%	-9%	-9%
O=C(NCCCNc1ccc([N+](=O)[O-])cc1)C(F)(F)F	20µM*	.	.	?
CCOC(=O)c1cc(-c2ccccc2)n(CC(=O)NC(C)c2ccccc2)c1C (stereo not drawn)	.	-25%	-10%	.
CSc1ncc(Cl)c(C(=O)C(C#N)c2nc3c(C)cc(C)cc3c(=O)[nH]2)n1 (stereo not drawn)	25µM*	-6%	-9%	3%
COc1ccc(OC)c(NC(=O)c2ccc3c(Cl)c4c(nc3c2)CCCC4)c1	.	4%	3%	.
COc1ccc2nc(C)cc(N3CCOCC3)c2c1	-15%	5%	5%	-6%
CCCCN(CC)C(=O)CSc1cc(=O)n(C)c2ccccc12	7.1µM*	-9%	1%	-1%
c1cn2c(NC3CCCC3)c(-c3ccc(N4CCOCC4)cc3)nc2cn1	-14%	16µM*	10µM*	-4%
Cc1cc(Nc2ccc(Cl)cc2)n(-c2ccccc2)n1	7.9µM*	.	.	-14%
Clc1ccc(C2=NN=C3COc4ccccc4N3C2)cc1	20µM*	.	.	3%
CCOC(=O)N1CCN(CCC(=O)c2ccc(Cl)cc2)CC1	25µM*	2%	-16%	-3%
CCc1ccc2c(c1)c1nc(C)sc1n2CC	28µM*	8%	8%	?
O=C1CC(SCc2nc3ccccc3[nH]2)C(=O)N1c1ccc(F)c(Cl)c1 (stereo not drawn)	22µM*	.	.	-8%
Cc1ccc(NC(=O)C(C)Sc2nnc(-c3cccnc3)n2-c2ccccc2)cc1 (stereo not drawn)	14µM*	.	.	-1%
C=C(C)C(O)/C=C/CCCCCCC (stereo not drawn)	.	-6%[9.22 µM]	-8%[9.22 µM]	.
COCCNC(=O)C1CCN(S(=O)(=O)c2ccccc2)CC1	25µM*	-2%	3%	-5%
NC(=O)COC(=O)c1ccccc1Nc1ccc(SC(F)F)cc1	11µM*	.	.	-7%
COCCn1c(=O)c(-c2cc(F)cc(F)c2)nc2cnc(Nc3cccc(OC)c3)nc21	-8%	-4%	-13%	-6%
CN(C)CCNC(=O)c1ccc(-n2c(=O)c(=O)[nH]c3ccccc32)cc1	-12%	-4%	-2%	-3%
c1ccc(CNC2=NCCCC2)cc1	.	.	.	-4%
O=C(CSc1ncn[nH]1)NCc1ccccc1	-8%	.	.	0%
CC(C)(C)NC(=O)Cn1cc(S(=O)(=O)Cc2ccccc2Cl)c2ccccc21	.	.	4%	.
O=C(Nc1cccc(C(=O)N2CCCCCC2)c1)c1ccco1	25µM*	13%	-4%	3%
Cc1ccccc1-c1cc(-c2ccccc2O)on1	14µM*	.	.	-8%
SMILES	HPGD inh	p53ts 39C tox	p53ts 32C tox	ALOX12 inhib
CCn1c(-c2csc3c2CCCC3)n[nH]c1=S	25µM*	.	.	-3%
CC1CCN(c2nc3ccc(C(=O)N4CCN(Cc5ccc6c(c5)OCO6)CC4)cc3s2)CC1	18µM*	.	.	-5%
O=C(NCCc1ccccc1F)C1CCCN1S(=O)(=O)c1ccc2ccccc2c1 (stereo not drawn)	16µM*	7%	-7%	-8%
CSCC[C@H](NC(=O)c1ccc(Cl)c(S(=O)(=O)N2CCCC2)c1)c1nc2ccccc2[nH]1	.	.	.	18µM*
CN1CCCC2(CCN(S(=O)(=O)c3ccccc3)CC2)C1	-11%	4%	-12%	3%
CC1CCCN(C(=O)c2cc(F)c(F)cc2Cl)C1 (stereo not drawn)	6.3µM*	0%	8%	1%
Cc1cc(C)c(C#N)c(SCC2COc3ccccc3O2)n1 (stereo not drawn)	14µM*	-12%	7%	-15%
O=S(=O)(Nc1nc2ccc(S(=O)(=O)N3CCCCC3)cc2s1)c1ccccc1	8.9µM*	.	.	-11%

From PubChem
